The text below walks through data of PubChem BioAssay AID463173 (ICCB-Longwood Screening Facility, Harvard Medical School, 2010).

Screen size: about 52,000 compounds; about 4,300 (8.3%) were called active. The full list was thinned out, with actives kept by preference. A number with no mark means an inactive call. Cut-off read from the data, not from the text of the source: active = survival mostly below about 52% (no sharp cut-off); inactive = mostly above about 56%.

The test system of this experiment is DeltatarO mutant. The experiment is described as follows: growth inhibition of S. aureus wild type versus tarO mutant, primary screen, teichoic acid synthesis inhibitors, RN4220, OD600 (AID 463173). The following applies: OD600, 18 h, hits give low values, screened at 18.75 µg/mL (by protocol).
As to `Cc1ccc(OCC(=O)Nc2ccc(-c3nc4ccccc4o3)cc2)c(C)c1`, the survival is 63%. The same measure for `COc1ccc(-c2nc(SCC(=O)NCC3CCCO3)c(-c3ccc(C)cc3)[nH]2)cc1OC` (stereo not drawn): 66%.

For the molecule `COc1cc(C2c3c(oc4ccc(F)cc4c3=O)C(=O)N2c2nc(C)c(C)s2)cc(OC)c1OC` (stereo not drawn), the survival was 157%. As for `Fc1ccccc1OCc1nc(-c2ccc(-n3cccc3)cc2)no1`, the survival was 75%. The same measure for `COc1ccc(CC(=O)NCc2ccc3c(c2)CCN3C(=O)c2ccccc2)cc1OC`: 82%.

As to `COc1ccc(-c2nc3ccccc3o2)cc1NC(=O)c1ccc(-c2ccc(Br)cc2)o1`, the survival was 43% (active). The figure for `Cc1nn(C)cc1CN(C)C(=O)c1cc(-c2ccccc2)nc2ccc(Br)cc12` is 67%; for `CC(=O)Nc1ccc(S(=O)(=O)N2CCN(c3ccc(C)c(C)c3)CC2)cc1` it is 94%. As to `CC(C)CCSc1nnc2n(-c3ccccc3)c(=O)c3c4c(sc3n12)CC(C)CC4` (stereo not drawn), the survival was 70%. `Cc1ccc(OCC(=O)Nc2ccc(OCc3cc(=O)n4cccc(C)c4n3)cc2)cc1C`: the survival is -5% (active).

As for `Cc1nn(C(=O)c2ccc(Cl)cc2)c(C)c1Sc1ccc(Cl)cc1`, the survival was 51% (active).

Take `Cc1sc(-n2c(C)cc(/C=C(\C#N)C(=O)NCc3ccco3)c2C)c(C#N)c1C`: the survival is 84%. As for `Cc1ccccc1COC(=O)c1nn(-c2ccccc2)nc1N`, the survival was -1% (active). The figure for `CCCN(CCC)C(=O)Cn1c(=O)n(CCCCCC(=O)NCc2ccccc2Cl)c(=O)c2sccc21` is 81%. The figure for `COC(=O)c1cnn(-c2ccc(C(=O)Nc3ccc(OC(F)(F)F)cc3)cc2)c1N` is 25% (active); for `Cc1ccc(CCNC(=O)CCCn2c(=O)c3ccccc3n(CC(=O)Nc3cc(Cl)ccc3C)c2=O)cc1` it is 116%. Consider `CCOC(=O)c1c(NC(=O)COc2ccc(F)cc2)sc2c1CCC(C)C2` (stereo not drawn), for which the survival was 70%. The figure for `COc1ccccc1CNC(=O)CSc1nc2nc(C)c(Cc3ccccc3Cl)c(C)n2n1` is 46% (active). Consider `COc1cccc(CN2C(=O)C3(SCC(=O)N3c3ccc(C)c(Cl)c3)c3ccccc32)c1` (stereo not drawn), for which the survival is 52% (active). In the case of `COc1ccc(NC(=O)C2=CC(c3cccs3)=NS(=O)(=O)N2C)cc1`, the survival is 94%. As for `CCCc1cc(=O)oc2cc(C)c3c(-c4ccccc4)coc3c12`, the survival is 65%. The figure for `CCc1cccc(NC(=O)c2nnn(Cc3ccc(SC)cc3)c2N)c1` is 59%; for `Cc1cccc(C)c1NC(=O)Nc1csc2c1CCCC2` it is 78%. As to `CCOC(=O)c1c(C)[nH]c(C)c1S(=O)(=O)N1CCCC(C(=O)NCc2cccc(OC)c2)C1` (stereo not drawn), the survival was 78%. The figure for `CC(=O)c1cccc(NC(=O)c2cc3c(s2)-c2c(C)cccc2OC3)c1` is 120%; for `COc1ccc(NS(=O)(=O)c2ccc3[nH]c(=O)ccc3c2)cc1OC` it is 98%; for `CCC1(C)CC(=O)c2c(ccc3oc(C(=O)Nc4ccc(C(C)=O)cc4)c(C)c23)O1` (stereo not drawn) it is 78%. `Cc1ccccc1Cn1c(=O)n(CC2CCC(C(=O)N3CCC(C)CC3)CC2)c(=O)c2sccc21` (stereo not drawn): the survival is 73%. For the molecule `CCOC(=O)C1CCN(C(=O)c2ccc3c(c2)N=C(CC)c2cc(C)ccc2S3)CC1`, the survival was 36% (active). The same measure for `CCc1ccc(CN(Cc2ccco2)C(=O)c2ccc(OC)cc2)cc1`: 52% (active); for `COc1ccc(CCNC(=O)c2ccc3c(c2)CCN3S(C)(=O)=O)cc1`: 82%.

For `CCCSc1ncc(Cl)c(C(=O)NCc2ccc(OC)cc2)n1`, the survival is 52%. The figure for `Cc1ccc(-n2nnnc2CNC(=O)C(C)C)cc1C` is 105%. The figure for `CCOc1ccc(NC(=O)CSc2ncn[nH]2)cc1` is 67%; for `COc1cc(NS(=O)(=O)c2ccc3[nH]c4c(c3c2)CCCCCC4)cc(OC)c1` it is 64%; for `O=C(Nc1ccc(Cl)c(Cl)c1)c1cc(S(=O)(=O)N2CCN(c3cccc(Cl)c3)CC2)ccc1F` it is 68%.

Consider `Cc1cccc(NC(=O)CSc2cn(CC(=O)N3CCOCC3)c3ccccc23)c1`, for which the survival is 82%. The same measure for `CCC(Sc1nnc(-c2ccc(OC)cc2)c(-c2ccc(OC)cc2)n1)C(=O)Nc1cccc(OC)c1` (stereo not drawn): 94%; for `O=C(OCc1cc(=O)n2nc(-c3cccs3)sc2n1)c1ccccc1`: 65%; for `Cc1c(NC(=O)c2ccc(Br)o2)cccc1-c1nc2ccccc2o1`: 60%.

Consider `CC(C)Oc1ccc(C(=O)Nc2nonc2-c2ccc(OC(C)C)cc2)cc1`, for which the survival was 75%. Regarding `CC(=O)Nc1cccc(NC(=O)C2CCCN2C(=O)Nc2ccccc2Cl)c1` (stereo not drawn), the survival was 113%.

Take `COc1ccccc1N1CCN(C(=O)c2ccc(Nc3nc4ccccc4n4nnnc34)cc2)CC1`: the survival is 59%. In the case of `Cc1cccc(-n2ncc(C(=O)N3CCN(C(=O)c4ccco4)CC3)c2C2CCN(C(=O)OC(C)(C)C)CC2)c1`, the survival was 62%.

As for `COc1cc(C)ccc1OCCn1c(-c2ccc(Cl)cc2)nc2ccccc2c1=O`, the survival was 62%. Regarding `COc1ccc(NC2SC(=O)N(c3ccccc3)C2=O)cc1` (stereo not drawn), the survival is 105%. As to `Cc1cc(C)cc(NC(=O)C2CCN(S(=O)(=O)c3ccc4c(c3)oc(=O)n4C)CC2)c1`, the survival is 95%.

Take `CC(Oc1ccccc1)C(=O)Nc1nc2ccc(S(N)(=O)=O)cc2s1` (stereo not drawn): the survival is 102%.

Take `CCCCn1c(=O)nc2n(-c3ccc(F)cc3)c3ccccc3cc-2c1=O`: the survival was 41% (active). Regarding `CCN(CC)c1ccc(NC(=O)CCS(=O)(=O)c2cc3c(cc2Cl)NC(=O)CO3)c(C)c1`, the survival was 86%.

As to `Cn1c(=O)[nH]c(=O)c2c1nc(NCCO)n2CC(O)COc1ccccc1` (stereo not drawn), the survival was 165%.

With `Cc1c(C(=O)OCCOc2ccccc2)[nH]c2c1C(=O)CC(c1ccc(C(C)(C)C)cc1)C2` (stereo not drawn), the survival was 70%. The figure for `Cc1cccc(C(=O)Nc2sc3c(c2C(=O)NCc2ccco2)CCCC3)c1` is 83%. The figure for `CC(=O)Nc1ccc(NC(=O)c2cc(-c3cccs3)on2)cc1` is 78%. The figure for `COc1ccc(-c2noc(CN(C(=O)c3ccccc3Cl)C(C)C)n2)cc1` is 62%.

With `CC1CCC2C(C1)Nc1c(C(=O)O)cccc1C2(C)C` (stereo not drawn), the survival is 40% (active).

With `CC(Oc1ccccc1)C(=O)Nc1nnc(S(=O)(=O)N2CCCCCC2)s1` (stereo not drawn), the survival was 50%. The same measure for `Cc1c(NC(=O)Nc2ccccc2C(F)(F)F)c(=O)n(-c2ccccc2)n1C`: 92%.
